DT40 TDP1 no CPT = qHTS for Inhibitors of human tyrosyl-DNA phosphodiesterase 1 (TDP1): qHTS in cells in absence of CPT | DT40 Tdp1-/- hTDP1 cells, no CPT, ATP luminescence, 48 h | Potency, µM (series often up to 46.2 µM), inactives show top-dose activity change, negative = growth inhibition, most hits filed as inhibitors | actives 15% (n = 420,000) | AID 686978, 2013; further: potency means the concentration at half of the fitted maximal effect; nearly all actives have a fitted effect of over 55% in size
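Readout: luminescence from CellTiter-Glo after 30 min in the dark at RT. Cells: DT40 Tdp1-/- with stable hTDP1, 400/well. Exposure: compounds alone, ≥48 hr, 37 °C.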
HT1080 IDH1KD tx = toxicity to HT-1080 IDH1 knockdown cells (counter line); HT-1080 IDH1 knockdown viability, ATP luminescence, 48 h; Potency, µM (highest dose often 46.1 µM), for inactives: at the highest dose activity, negative = toxicity, usual class: cytotoxic; actives 2% (n = 360,000); AID 686971;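 further: potency means the concentration at half of the fitted maximal effect; 0% = DMSO wells and -100% = cell-free medium wells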
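% activity derives from luminescence (CellTiter-Glo), normalised to DMSO and no-cell wells. HT-1080-IDH1KD cells, 750/well, had 48 h compound exposure at 37 °C.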
IL-1B inflam inh = inflammasome signaling inhibition, IL-1 beta readout. THP-1 LPS/ATP IL-1B secretion, AlphaLISA, 16 h; active compounds read low. activity change, % at 57.5 µM. actives 4.7% (n = 360,000). AID 743279; in the data active means activity change below about -50%; inconclusive means mostly about -30% to -49%
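Secreted IL-1B measured by AlphaLISA bead assay after 16 h compound exposure of THP-1 cells; compounds (final up to 57.5 uM) added 1 h before LPS (250 ng/mL) and ATP (1.25 mM) stimulation; lower signal means less secretion.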
12-LOX inh = blocks human arachidonate 12S-lipoxygenase. P18054. purified 12hLO, xylenol orange hydroperoxide absorbance. Potency, µM (series often up to 108 µM), inactives show at the top dose activity change, negative = inhibition, most hits filed as inhibitors. actives 1.1% (n = 580,000). AID 1671190; further: potency means the concentration at half of the fitted maximal effect
Target sequence (P18054 whole entry, looked up): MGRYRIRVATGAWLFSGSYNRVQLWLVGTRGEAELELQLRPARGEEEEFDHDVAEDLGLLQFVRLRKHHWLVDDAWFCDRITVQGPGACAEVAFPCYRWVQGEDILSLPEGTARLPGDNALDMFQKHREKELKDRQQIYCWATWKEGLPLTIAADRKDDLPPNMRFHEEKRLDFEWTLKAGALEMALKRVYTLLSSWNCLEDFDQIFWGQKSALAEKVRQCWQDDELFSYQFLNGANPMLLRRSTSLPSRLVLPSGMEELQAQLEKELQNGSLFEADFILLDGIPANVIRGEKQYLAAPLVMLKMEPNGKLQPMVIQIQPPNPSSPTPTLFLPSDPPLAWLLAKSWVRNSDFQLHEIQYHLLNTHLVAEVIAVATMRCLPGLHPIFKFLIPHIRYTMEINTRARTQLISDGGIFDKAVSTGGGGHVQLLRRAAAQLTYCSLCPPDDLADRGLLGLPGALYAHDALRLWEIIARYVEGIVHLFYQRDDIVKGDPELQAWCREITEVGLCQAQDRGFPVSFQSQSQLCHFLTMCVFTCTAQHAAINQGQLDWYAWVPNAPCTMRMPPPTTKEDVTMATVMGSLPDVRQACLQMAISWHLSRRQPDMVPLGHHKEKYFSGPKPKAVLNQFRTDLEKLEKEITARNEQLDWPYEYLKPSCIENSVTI
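Purified human 12hLO at 150 nM in 25 mM Hepes, 0.01% Triton X-100, pH 7.0, preincubated 15 min at room temperature with compound. Reaction started with 40 uM arachidonic acid, 30 min at room temperature. Hydroperoxide measured by Fe-xylenol orange, 573/405 nm absorbance ratio.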
DT40 TDP1 CPT = growth inhibition of DT40 Tdp1-/-;hTDP1 cells with camptothecin (screen for TDP1 inhibitors); chicken DT40 Tdp1-/-;hTDP1 cells + 20 nM CPT, ATP luminescence, 48 h; Potency, µM (series often up to 46.2 µM), inactives show at the highest dose activity change, negative = growth inhibition, hits mostly inhibitors; actives 12% (n = 420,000); further: potency means the concentration at half of the fitted maximal effect; nearly all actives have a fitted effect of over 55% in size
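Chicken DT40 Tdp1-/- cells stably complemented with human TDP1 were seeded at 400 cells/well in medium containing 20 nM camptothecin, exposed to pin-transferred compounds, and grown at 37 °C for at least 48 hr. Viability was read as ATP luminescence.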
HT1080-NT tox = kills 2HG-producing HT-1080-NT fibrosarcoma cells. HT-1080-NT fibrosarcoma viability, CellTiter-Glo ATP luminescence, 48 h. Potency, µM (titrated, usually from 46.1 µM), inactives show at the top dose activity, negative = less viability, hits mostly cytotoxic. actives 1.6% (n = 360,000). AID 686970;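 further: NT is the 2HG producing partner of a matched IDH1 knockdown line; potency means the concentration at half of the fitted maximal effect; 0% = DMSO-treated cells and -100% = media-only wells without cells; nearly all actives have a fitted effect of over 55% in size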
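750 cells/well, RPMI + 5% FBS; 2 h settle, compound pin-transfer, 48 h at 37 degrees C. CellTiter-Glo 10 min RT, luminescence. Normalized to DMSO and media-only wells.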
The depositor's hits bear a star; ? = inconclusive; · = no result given; [ ] = dose if it differs, or a comment. This is one part of a sample in which hits are shown more often than they occur. Unless noted, the call rests on the fitted dose curve; in most records, active means well fitted curve in the direction sought with a large enough effect; inconclusive means small, poorly fitted or top-dose-only effect, or another doubt; inactive means no such curve, though single readings can be large; an effect the other way counts as inactive or inconclusive. Unless noted, on the % scale 0 is the no-effect control and ±100 the full control effect.

SMILES | DT40 TDP1 no CPT | HT1080 IDH1KD tx | IL-1B inflam inh | 12-LOX inh | DT40 TDP1 CPT | HT1080-NT tox
Cc1ccc(CN2CCCOCCNC(=O)[C@@H]3CCCC[C@@H]32)s1 | · | · | · | 36% | · | ·
COc1ccc(C2=NNC(=O)CC2)cc1 | -16% | 0% | 13 | -20% | -20% | -5%
C[N+]1(C)CCC(=C2c3ccccc3CC(=O)c3sccc32)CC1 | ? | ? | -6 | ? | 26µM* | -21%
Cc1oc(-c2nc(C#N)c(N(C)Cc3ccccc3)o2)cc1S(=O)(=O)N(C)C | · | · | · | 7% | · | ·
COc1ccccc1CN(C)C(=O)c1ccccc1SCC(=O)N1CCCC1 | -6% | 6% | -27 | 24% | ? | 10%
COc1ccc(CC2S/C(=N/N=C/c3ccccc3O)NC2=O)cc1 (stereo not drawn) | 0.92µM* | -16% | 50 | 14% | 3.3µM* | -15%
Cc1ccc(C2=CC(c3ccc(Cl)cc3)n3nc(-c4ccc(C)cc4)nc3N2)cc1 (stereo not drawn) | ? | · | · | ? | 33µM* | ·
Cc1nn(-c2ccc(Cl)c(Cl)c2)c(=O)c2ccccc12 | -24% | -4% | -11 | 154% | -28% | -7%
COc1ccc(NC(=O)C(C)n2nnc3sc(-c4ccccc4)cc3c2=O)cc1Cl (stereo not drawn) | 6.5µM* | · | · | ? | 13µM* | ·
CN(C)C(=O)CNS(=O)(=O)c1cc(F)cc(F)c1 | · | · | · | -40% | · | ·
Fc1ccc(C(Nc2ccccn2)c2c[nH]c3ccccc23)cc1 (stereo not drawn) | ? | -6% | -22 | 6.3µM* | ? | -20%
Cc1cc(NC(=O)c2ccc(S(=O)(=O)N3CCCC3)cc2)nc2c1c(=O)oc1ccccc12 | 10µM* | 4% | 2 | -13% | 7.3µM* | 3%
O=C(CSc1nnnn1C1CCCC1)NC(c1ccccc1)c1cccs1 (stereo not drawn) | · | · | · | -5% | · | ·
COc1cccc(/C=C/C(=O)c2c(C)nn3c4ccccc4n(C)c23)c1OC(C)C | · | · | · | -28% | · | ·
O=C(NCCc1csc(-c2cccnc2)n1)c1ccccc1 | -28% | 14% | -1 | -12% | -18% | 0%
CCn1nccc1C(=O)N1CCC2(CC1)N(Cc1cccc(F)c1)C(=O)CS2=O (stereo not drawn) | · | · | · | 29% | · | ·
N#CC1=C(N)C(C#N)(C#N)C2(C(=O)Nc3ccccc32)C2CCCC=C12 (stereo not drawn) | -26% | -19%[9.24 µM] | -53* | ? | -20% | ?
Cc1cnc(C(=O)Nc2ccc(F)cc2)cn1 | -18% | 2% | 19 | -3% | 1% | 22%
Cc1ccc2cc(CN(Cc3ccco3)C(=S)NCC3CCCO3)c(=O)[nH]c2c1 (stereo not drawn) | 21µM* | -9% | -7 | · | ? | 0%
CCOc1ccccc1NC(=O)C(C)Sc1cc(-c2ccccc2)nc(C)n1 (stereo not drawn) | 16µM* | · | · | 0% | 15µM* | ·
Cc1ccc(C)c(Oc2coc3cc(OC(=O)c4cccs4)ccc3c2=O)c1 | ? | 18% | 29 | 0% | 29µM* | 1%
O=C(c1ccccc1)N1CCN(c2ncnc3sc4c(c23)CCC4)CC1 | 23µM* | -26% | 0 | ? | 21µM* | -5%
